Measured values reported in ChEMBL document CHEMBL1961873, “Compounds: GSK PKIS; Assays: Nanosyn kinase panel” (2012).

Legend:
[1] = target: Ribosomal protein S6 kinase alpha-6 (Homo sapiens) (UniProt Q9UK32); conditions: at 1 µM;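 note: each value is a mean inhibition of RSK4 from a GSK PKIS panel screen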
[2] = target: T1, Serine/threonine-protein kinase Sgk1 (Homo sapiens) (UniProt O00141); conditions: at 0.1 µM
T1 sequence (whole entry): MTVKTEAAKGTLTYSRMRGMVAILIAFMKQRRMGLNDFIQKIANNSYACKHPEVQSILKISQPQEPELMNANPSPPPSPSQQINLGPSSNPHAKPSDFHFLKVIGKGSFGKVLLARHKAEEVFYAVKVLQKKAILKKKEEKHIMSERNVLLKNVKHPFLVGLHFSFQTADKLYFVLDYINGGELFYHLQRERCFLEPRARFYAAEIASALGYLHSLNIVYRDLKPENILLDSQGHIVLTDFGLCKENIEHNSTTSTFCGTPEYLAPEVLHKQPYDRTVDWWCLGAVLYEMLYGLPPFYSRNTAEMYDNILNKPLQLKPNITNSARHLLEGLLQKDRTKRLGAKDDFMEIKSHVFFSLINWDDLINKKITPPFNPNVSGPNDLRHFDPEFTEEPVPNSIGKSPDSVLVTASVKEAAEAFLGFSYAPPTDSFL

[3] = target: T1, Serine/threonine-protein kinase Sgk1 (Homo sapiens); conditions: at 1 µM
[4] = target: T2, Serine/threonine-protein kinase Sgk2 (Homo sapiens) (UniProt Q9HBY8); conditions: at 0.1 µM
T2 sequence (whole entry): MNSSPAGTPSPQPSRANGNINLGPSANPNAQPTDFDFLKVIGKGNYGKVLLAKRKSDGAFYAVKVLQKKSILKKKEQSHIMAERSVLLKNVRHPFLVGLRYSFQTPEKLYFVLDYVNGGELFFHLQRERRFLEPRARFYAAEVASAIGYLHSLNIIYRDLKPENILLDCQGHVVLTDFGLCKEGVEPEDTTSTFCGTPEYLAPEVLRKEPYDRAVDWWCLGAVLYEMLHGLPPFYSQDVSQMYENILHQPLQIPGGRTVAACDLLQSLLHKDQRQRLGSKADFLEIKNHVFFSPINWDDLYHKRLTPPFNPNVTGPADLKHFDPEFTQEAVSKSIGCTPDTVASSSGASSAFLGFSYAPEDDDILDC

[5] = target: T2, Serine/threonine-protein kinase Sgk2 (Homo sapiens); conditions: at 1 µM
[6] = target: T3, Serine/threonine-protein kinase Sgk3 (Homo sapiens) (UniProt Q96BR1); conditions: at 0.1 µM
T3 sequence (whole entry): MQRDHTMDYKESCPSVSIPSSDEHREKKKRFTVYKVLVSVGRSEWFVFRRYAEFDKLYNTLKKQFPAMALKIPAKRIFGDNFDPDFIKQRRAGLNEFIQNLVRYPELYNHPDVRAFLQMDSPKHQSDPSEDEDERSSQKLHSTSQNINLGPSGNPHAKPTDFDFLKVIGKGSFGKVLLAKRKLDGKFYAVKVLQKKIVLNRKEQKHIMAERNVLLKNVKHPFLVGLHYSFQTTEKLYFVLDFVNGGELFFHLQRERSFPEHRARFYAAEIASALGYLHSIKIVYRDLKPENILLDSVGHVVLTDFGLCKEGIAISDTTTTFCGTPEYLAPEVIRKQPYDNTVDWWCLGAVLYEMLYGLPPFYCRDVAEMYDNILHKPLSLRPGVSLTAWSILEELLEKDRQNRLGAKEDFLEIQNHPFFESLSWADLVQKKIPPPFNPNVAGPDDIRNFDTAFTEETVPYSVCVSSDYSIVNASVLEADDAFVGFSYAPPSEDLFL

[7] = target: T3, Serine/threonine-protein kinase Sgk3 (Homo sapiens); conditions: at 1 µM
[8] = target: 5'-AMP-activated protein kinase catalytic subunit alpha-1 (Homo sapiens) (UniProt Q13131); conditions: at 0.1 µM
5'-AMP-activated protein kinase catalytic subunit alpha-1 (Homo sapiens), sequence (Q13131 whole entry, looked up): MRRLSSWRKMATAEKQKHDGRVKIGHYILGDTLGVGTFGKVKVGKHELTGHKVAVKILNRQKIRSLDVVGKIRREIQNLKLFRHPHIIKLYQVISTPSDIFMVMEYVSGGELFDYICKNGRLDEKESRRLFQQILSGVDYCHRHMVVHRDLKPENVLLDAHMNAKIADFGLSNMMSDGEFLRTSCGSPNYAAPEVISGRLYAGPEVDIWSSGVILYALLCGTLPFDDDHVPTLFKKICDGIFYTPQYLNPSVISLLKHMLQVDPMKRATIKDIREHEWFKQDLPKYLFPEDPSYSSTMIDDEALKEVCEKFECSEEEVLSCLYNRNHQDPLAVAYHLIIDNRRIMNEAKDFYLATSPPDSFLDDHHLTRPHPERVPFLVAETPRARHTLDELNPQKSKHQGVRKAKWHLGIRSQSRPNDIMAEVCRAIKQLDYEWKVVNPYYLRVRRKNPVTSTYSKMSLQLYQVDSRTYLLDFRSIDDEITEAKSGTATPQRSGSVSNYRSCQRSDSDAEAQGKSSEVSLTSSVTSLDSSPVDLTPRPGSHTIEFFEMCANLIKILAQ

[9] = target: 5'-AMP-activated protein kinase catalytic subunit alpha-1 (Homo sapiens) (UniProt Q13131); conditions: at 1 µM
[10] = target: 5'-AMP-activated protein kinase catalytic subunit alpha-2 (Homo sapiens) (UniProt P54646); conditions: at 0.1 µM
5'-AMP-activated protein kinase catalytic subunit alpha-2 (Homo sapiens), sequence (P54646 whole entry, looked up): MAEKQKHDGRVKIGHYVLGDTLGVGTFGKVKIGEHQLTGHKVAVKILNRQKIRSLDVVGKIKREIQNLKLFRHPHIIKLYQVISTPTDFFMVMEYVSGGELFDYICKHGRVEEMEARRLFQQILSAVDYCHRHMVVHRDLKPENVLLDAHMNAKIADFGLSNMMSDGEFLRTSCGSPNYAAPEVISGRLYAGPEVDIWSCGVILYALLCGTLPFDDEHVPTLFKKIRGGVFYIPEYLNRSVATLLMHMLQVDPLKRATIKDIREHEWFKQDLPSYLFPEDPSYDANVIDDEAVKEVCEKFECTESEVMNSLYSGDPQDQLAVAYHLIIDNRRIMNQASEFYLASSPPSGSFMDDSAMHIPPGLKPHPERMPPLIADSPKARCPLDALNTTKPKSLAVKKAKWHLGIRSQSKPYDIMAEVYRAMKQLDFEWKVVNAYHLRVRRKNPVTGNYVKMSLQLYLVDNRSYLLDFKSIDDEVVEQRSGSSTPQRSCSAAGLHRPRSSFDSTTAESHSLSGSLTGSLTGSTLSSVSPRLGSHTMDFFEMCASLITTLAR

[11] = target: 5'-AMP-activated protein kinase catalytic subunit alpha-2 (Homo sapiens) (UniProt P54646); conditions: at 1 µM
[12] = target: T4, NUAK family SNF1-like kinase 1 (Homo sapiens) (UniProt O60285); conditions: at 0.1 µM
T4 sequence (whole entry): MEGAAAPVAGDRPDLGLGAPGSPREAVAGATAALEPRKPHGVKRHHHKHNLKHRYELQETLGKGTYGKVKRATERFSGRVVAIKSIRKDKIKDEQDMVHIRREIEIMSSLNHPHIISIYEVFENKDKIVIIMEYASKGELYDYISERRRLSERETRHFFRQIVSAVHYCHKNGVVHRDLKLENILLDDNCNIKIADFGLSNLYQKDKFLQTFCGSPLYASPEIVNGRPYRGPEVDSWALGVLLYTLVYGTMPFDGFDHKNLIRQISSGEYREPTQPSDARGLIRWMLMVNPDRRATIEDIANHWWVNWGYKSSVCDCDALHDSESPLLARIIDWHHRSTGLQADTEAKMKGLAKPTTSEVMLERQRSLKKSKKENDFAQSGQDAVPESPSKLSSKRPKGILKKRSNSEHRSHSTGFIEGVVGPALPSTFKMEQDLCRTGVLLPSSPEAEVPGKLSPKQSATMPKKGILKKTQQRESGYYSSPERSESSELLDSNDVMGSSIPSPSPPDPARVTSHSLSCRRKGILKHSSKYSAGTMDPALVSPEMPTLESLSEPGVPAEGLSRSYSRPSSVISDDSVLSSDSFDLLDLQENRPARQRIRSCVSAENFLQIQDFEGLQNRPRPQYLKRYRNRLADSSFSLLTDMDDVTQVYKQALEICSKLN

[13] = target: T4, NUAK family SNF1-like kinase 1 (Homo sapiens); conditions: at 1 µM
[14] = target: T5, Serine/threonine-protein kinase BRSK1 (Homo sapiens) (UniProt Q8TDC3); conditions: at 0.1 µM
T5 sequence (whole entry): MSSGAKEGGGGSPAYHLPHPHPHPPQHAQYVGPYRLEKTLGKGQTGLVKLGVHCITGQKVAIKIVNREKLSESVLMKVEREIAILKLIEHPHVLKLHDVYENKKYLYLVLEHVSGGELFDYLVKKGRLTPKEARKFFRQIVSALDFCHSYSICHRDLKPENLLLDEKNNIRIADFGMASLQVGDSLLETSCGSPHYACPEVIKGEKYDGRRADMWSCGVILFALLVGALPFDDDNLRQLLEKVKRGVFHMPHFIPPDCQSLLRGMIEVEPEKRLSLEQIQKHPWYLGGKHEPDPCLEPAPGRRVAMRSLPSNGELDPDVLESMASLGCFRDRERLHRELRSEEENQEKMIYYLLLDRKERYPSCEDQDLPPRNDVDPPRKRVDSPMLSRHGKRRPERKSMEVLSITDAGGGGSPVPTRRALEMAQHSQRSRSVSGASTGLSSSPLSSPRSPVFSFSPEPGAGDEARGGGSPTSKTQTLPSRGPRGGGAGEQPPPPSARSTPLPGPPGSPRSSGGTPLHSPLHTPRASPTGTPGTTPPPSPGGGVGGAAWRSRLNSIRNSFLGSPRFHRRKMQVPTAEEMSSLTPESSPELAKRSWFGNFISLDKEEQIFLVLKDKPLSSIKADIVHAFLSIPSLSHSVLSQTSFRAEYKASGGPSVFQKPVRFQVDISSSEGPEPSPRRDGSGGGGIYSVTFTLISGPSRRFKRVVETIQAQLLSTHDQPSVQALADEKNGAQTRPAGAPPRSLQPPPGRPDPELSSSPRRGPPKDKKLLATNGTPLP

[15] = target: T5, Serine/threonine-protein kinase BRSK1 (Homo sapiens); conditions: at 1 µM
[16] = target: T6, Serine/threonine-protein kinase BRSK2 (Homo sapiens) (UniProt Q8IWQ3); conditions: at 0.1 µM
T6 sequence (whole entry): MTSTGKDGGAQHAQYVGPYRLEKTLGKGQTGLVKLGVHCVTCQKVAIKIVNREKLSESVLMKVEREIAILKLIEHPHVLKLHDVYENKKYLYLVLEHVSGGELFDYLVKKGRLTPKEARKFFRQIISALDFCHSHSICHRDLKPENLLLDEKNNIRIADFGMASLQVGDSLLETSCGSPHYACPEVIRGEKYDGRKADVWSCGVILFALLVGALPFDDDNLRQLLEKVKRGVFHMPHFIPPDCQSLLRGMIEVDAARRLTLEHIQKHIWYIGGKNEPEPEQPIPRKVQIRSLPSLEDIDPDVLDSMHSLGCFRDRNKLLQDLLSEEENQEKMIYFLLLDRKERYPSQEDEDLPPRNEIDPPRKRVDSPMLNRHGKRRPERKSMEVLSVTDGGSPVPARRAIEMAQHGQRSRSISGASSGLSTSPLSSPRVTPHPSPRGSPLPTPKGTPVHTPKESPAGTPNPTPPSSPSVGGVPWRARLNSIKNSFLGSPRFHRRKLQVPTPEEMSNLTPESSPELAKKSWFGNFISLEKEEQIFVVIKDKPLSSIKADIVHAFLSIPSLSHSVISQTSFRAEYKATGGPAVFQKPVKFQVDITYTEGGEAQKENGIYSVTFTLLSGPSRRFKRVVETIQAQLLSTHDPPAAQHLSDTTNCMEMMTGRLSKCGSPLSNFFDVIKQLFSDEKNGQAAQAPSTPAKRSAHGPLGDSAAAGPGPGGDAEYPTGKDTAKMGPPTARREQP

[17] = target: T6, Serine/threonine-protein kinase BRSK2 (Homo sapiens); conditions: at 1 µM
[18] = target: Calcium/calmodulin-dependent protein kinase type 1D (Homo sapiens) (UniProt Q8IU85); conditions: at 0.1 µM
Calcium/calmodulin-dependent protein kinase type 1D (Homo sapiens), sequence (Q8IU85 whole entry, looked up): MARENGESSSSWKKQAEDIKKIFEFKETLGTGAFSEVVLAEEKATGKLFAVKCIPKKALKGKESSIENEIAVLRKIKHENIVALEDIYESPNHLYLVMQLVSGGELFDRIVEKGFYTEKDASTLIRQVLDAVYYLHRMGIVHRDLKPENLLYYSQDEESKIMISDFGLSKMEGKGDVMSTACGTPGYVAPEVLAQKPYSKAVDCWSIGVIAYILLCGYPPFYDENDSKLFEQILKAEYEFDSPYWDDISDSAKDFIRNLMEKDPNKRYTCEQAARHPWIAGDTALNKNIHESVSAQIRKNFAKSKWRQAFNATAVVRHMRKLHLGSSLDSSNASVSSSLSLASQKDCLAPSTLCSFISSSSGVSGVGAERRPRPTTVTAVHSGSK

[19] = target: Calcium/calmodulin-dependent protein kinase type 1D (Homo sapiens) (UniProt Q8IU85); conditions: at 1 µM
[20] = target: Calcium/calmodulin-dependent protein kinase type II subunit alpha (Homo sapiens) (UniProt Q9UQM7); conditions: at 0.1 µM;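 note: reported values are averages (mean inhibition of CAMK2A)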
Calcium/calmodulin-dependent protein kinase type II subunit alpha (Homo sapiens), sequence (Q9UQM7 whole entry): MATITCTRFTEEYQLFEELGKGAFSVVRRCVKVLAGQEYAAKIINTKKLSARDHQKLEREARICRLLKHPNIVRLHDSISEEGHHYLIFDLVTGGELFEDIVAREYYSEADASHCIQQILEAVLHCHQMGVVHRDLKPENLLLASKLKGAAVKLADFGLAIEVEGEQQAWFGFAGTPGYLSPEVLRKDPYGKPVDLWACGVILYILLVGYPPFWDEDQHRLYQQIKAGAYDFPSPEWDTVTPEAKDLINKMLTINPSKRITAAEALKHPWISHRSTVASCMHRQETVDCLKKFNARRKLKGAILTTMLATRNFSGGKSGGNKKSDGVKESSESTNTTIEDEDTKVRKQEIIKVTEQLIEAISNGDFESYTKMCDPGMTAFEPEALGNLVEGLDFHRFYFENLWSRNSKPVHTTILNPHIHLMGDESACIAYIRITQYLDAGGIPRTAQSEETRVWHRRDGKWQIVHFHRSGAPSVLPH

Ribosomal protein S6 kinase alpha-6 (Homo sapiens), sequence (Q9UK32 whole entry): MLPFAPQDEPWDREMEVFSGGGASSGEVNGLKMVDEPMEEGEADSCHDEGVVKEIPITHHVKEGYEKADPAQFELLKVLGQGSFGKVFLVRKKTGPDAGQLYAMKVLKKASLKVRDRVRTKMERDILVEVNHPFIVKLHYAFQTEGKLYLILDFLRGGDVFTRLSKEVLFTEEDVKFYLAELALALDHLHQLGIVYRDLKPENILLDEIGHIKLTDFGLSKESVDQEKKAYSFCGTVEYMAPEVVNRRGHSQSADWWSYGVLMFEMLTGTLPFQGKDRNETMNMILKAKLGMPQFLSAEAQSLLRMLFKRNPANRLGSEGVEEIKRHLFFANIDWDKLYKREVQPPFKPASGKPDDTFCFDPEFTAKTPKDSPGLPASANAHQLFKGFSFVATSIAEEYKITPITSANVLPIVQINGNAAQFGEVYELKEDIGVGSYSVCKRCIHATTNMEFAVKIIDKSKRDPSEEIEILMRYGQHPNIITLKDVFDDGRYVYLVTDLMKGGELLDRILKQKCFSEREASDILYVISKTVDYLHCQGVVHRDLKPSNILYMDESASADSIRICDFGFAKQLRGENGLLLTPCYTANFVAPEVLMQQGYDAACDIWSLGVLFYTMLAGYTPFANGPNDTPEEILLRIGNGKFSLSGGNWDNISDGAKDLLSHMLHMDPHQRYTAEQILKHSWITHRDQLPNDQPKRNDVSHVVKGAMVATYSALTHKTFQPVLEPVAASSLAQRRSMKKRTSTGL

Compound	inhibition [1]	inhibition [2]	inhibition [3]	inhibition [4]	inhibition [5]	inhibition [6]	inhibition [7]	inhibition [8]	inhibition [9]	inhibition [10]	inhibition [11]	inhibition [12]	inhibition [13]	inhibition [14]	inhibition [15]	inhibition [16]	inhibition [17]	inhibition [18]	inhibition [19]	inhibition [20]
NCc1ccc(-n2c(-c3nonc3N)nc3cnccc32)cc1	36.2%	5.32%	11.7%	5.18%	17.3%	3.68%	28.2%	5.3%	7.27%	6.07%	8.19%	4.91%	7.23%	4.76%	6.27%	4.11%	8.49%	2.03%	4.78%	4.91%
O=C(Nc1n[nH]c2nc(-c3ccc(O)cc3)c(Br)cc12)C1CC1	59.7%	3.83%	12.1%	6.54%	24.8%	5.88%	16.7%	5.78%	20.1%	4.36%	12.1%	8.05%	30.2%	25.8%	66.8%	33.5%	70.2%	3.09%	14.4%	4.24%
COc1ccc(C2=C(N3CCc4ccccc43)C(=O)NC2=O)cc1	4.12%	5.57%	2.06%	-2.15%	-5.83%	4.38%	1.94%	4.29%	5.67%	1.73%	5.49%	3.26%	9.32%	1.07%	3.32%	2.56%	3.2%	0.57%	1.29%	5.74%
